This is an account of results in PubChem BioAssay (NCATS).

The target in assay [1] is Cellular tumor antigen p53 (Homo sapiens) (UniProt P04637). Briefly: Primary qHTS for small molecule compounds that upregulate eGFP-tagged delta133p53alpha (in N-terminal) cells. (AID 2060322).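 For activation: series mostly up to about 56 µM; 0% = DMSO vehicle and 100% = reference activator.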 Note: nearly all actives have a fitted effect of over 75% in size. Note: potency is the fitted concentration of half-maximal effect. Conditions: NCI-H358 eGFP-delta133p53alpha fluorescence, 24 h; activation: hits give high values. The essentials: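 NCI-H358 cells pre-induced 24 h with 10 ng/ml doxycycline to express N-terminal eGFP-delta133p53alpha, then dosed 24 h at 37C without doxycycline; fixed, Hoechst-stained, GFP intensity by laser scanning cytometry, normalized to DMSO (0%) and 57.5 uM 5-azacytidine (100%).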
For orientation: qHTS replaces the single test concentration by a dilution series.

The target of assay [2] is Aldehyde dehydrogenase, mitochondrial (Homo sapiens) (UniProt P05091). The assay can be described thus: qHTS for Inhibitors of the Aldehyde Dehydrogenase Family (ALDH2) Primary screen (AID 2061308).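 Note: plate controls were vehicle for no effect and reference inhibitor for full effect; nearly all actives have a fitted effect of over 55% in size.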
The target in assay [3] is Retinaldehyde dehydrogenase 3 (Homo sapiens) (UniProt P47895). Briefly: qHTS for Inhibitors of the Aldehyde Dehydrogenase Family (ALDH1A3) Primary screen (AID 2061315).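 Note: plate controls were DMSO vehicle for no effect and reference inhibitor for full effect.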

Values joined by “and” are separate entries in the source; they are usually repeats but may differ in a detail not shown here. Equal entries are not always repeated. Records with an inconclusive call do not appear. Unmarked numbers belong to inactive results. Active and inactive are the calls of the source. Calls come from the whole dose curve; as a rule, active = well fitted curve in the direction sought with a large enough effect; inconclusive = small, poorly fitted or top-dose-only effect, or another doubt; inactive = no such curve, though single readings can be large; an effect the other way counts as inactive or inconclusive.

Cellular tumor antigen p53 (Homo sapiens), sequence (P04637 whole entry, looked up): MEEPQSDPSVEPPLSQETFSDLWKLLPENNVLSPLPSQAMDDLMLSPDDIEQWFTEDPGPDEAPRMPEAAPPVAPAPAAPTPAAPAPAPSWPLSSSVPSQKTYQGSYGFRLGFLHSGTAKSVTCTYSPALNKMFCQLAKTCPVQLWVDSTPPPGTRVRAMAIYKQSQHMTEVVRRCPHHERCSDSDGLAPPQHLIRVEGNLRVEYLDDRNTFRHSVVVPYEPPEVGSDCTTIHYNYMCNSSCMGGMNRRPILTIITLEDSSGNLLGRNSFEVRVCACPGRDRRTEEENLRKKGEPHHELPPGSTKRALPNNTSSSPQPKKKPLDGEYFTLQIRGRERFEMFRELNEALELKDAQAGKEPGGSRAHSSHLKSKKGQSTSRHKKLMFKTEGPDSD

As to `COc1ccc2c3ccnc4ccc(=O)n(c2c1)c43`, the activation in assay [1] was 17%. The Potency result in assay [2] and in assay [3] was “inactive” each time.
On to `CC(=O)O[C@@H]1[C@@H](OC(=O)/C=C/c2ccccc2)[C@@H](OC(C)=O)[C@H](O[C@H]2[C@@H]3C=CO[C@@H](O[C@@H]4O[C@H](CO)[C@@H](O)[C@H](O)[C@H]4O)[C@@H]3[C@@]3(CO)O[C@@H]23)O[C@H]1C`, for which, in assay [1], the activation was -12.2%. For the same compound, the Potency result in assay [2] and in assay [3] was “inactive” each time.
`CC(=O)O[C@@H]1[C@@H](O)[C@H](O[C@@H]2[C@@H](O)[C@@H](O)[C@H](O[C@H]3[C@H](O[C@H]4[C@H](O[C@H]5CC[C@@]6(C)C(CC[C@]7(C)C6CC=C6[C@@H]8CC(C)(C)CC[C@]8(C(=O)O)CC[C@]67C)[C@]5(C)CO)O[C@H](CO)[C@@H](O)[C@@H]4O)OC[C@@H](O)[C@@H]3O)O[C@H]2C)OC[C@H]1O` (stereo partly specified): the activation in assay [1] is -3.05%. Moreover, the Potency result in assay [2] and in assay [3] was “inactive” in each case.
Turning to `Nc1nc(NC2CC2)cc(-c2cccc(Cl)c2Cl)n1`, the Potency in assay [1] was 6.01 µM (active). Also, the Potency entry in assay [2] and in assay [3] was “inactive” in each case.
With `CC1=C2C[C@H]3O[C@@]3(C)CCC3O[C@@]3(C)C[C@@]2(O)OC1=O` (stereo partly specified), the activation in assay [1] was -2.29%. Moreover, the Potency entry in assay [2] and in assay [3] was “inactive” in each case.
As to `Cc1cc(Nc2nc(NC(C)c3ncc(F)cn3)ncc2Cl)n[nH]1` (stereo unspecified), the activation in assay [1] is 8.04%. Further, the Potency result in assay [2] and in assay [3] was “inactive” in each case.
As for `COc1c(OC2OC(CO)C(O)C(O)C2O)ccc(O)c1C(=O)OCc1ccccc1O[C@@H]1O[C@H](CO)[C@@H](O)[C@H](O)[C@H]1O` (stereo partly specified), the activation in assay [1] is 3.82%. Besides, the Potency entry in assay [2] and in assay [3] was “inactive” throughout.
For the compound `CC1CCC2C(C(=O)O)=CC3C(O)C(C)(C)CC123` (stereo unspecified), the activation in assay [1] is -0.763%. The Potency result in assay [2] and in assay [3] was “inactive” in each case.
On to `CC(=O)OC1C[C@]2(C)C(O)CC(C)=C[C@H](OC(=O)c3ccc(O)cc3)C2[C@]1(O)C(C)C` (stereo partly specified), for which the activation in assay [1] is -20.6%. In addition, the Potency entry in assay [2] and in assay [3] was “inactive” in each case.
As for `CC1(C)CC2C3=CCC4C5(C)CCC(OC6OC(CO)C(O)C(OC7OC(CO)C(O)C(OC8OC(CO)C(O)C(OC9OC(COC%10OC(CO)C(O)C(O)C%10O)C(O)C(O)C9O)C8O)C7O)C6O)C(C)(C)C5CCC4(C)C3(C)CCC2(C(=O)O)CC1O` (stereo unspecified), the activation in assay [1] was -24.4%. The figures for the activity change, negative = inhibition in assay [2] and in assay [3] were 8.77% [at 11.2 µM] and 1.03% [at 11.2 µM], respectively.
Consider `C/C1=C\CCC(C)CCO[C@@H]2O[C@H](CO[C@@H]3OC[C@H](O)[C@H](O)[C@H]3OC1=O)[C@@H](O)[C@H](O)[C@H]2O` (stereo partly specified), for which the activation in assay [1] is -24.1%. In addition, the Potency entry in assay [2] and in assay [3] was “inactive” each time.
Take `CC(C)C(C)C(O)C1CC23CC(=O)C4(O)C(=C2CCC3C1C)C=CC1(O)CC(O)CCC14C` (stereo unspecified): in assay [1], the activation was 15.3%. The Potency result in assay [2] and in assay [3] was “inactive” each time.
`CCOc1nc2cccc(C(=O)O)c2n1Cc1ccc(-c2ccccc2-c2nn[nH]n2)cc1`: the activation in assay [1] was -1.69% and 19.6%. In addition, the Potency result in assay [2] and in assay [3] was “inactive” in each case.
As to `Nc1ncnc2c1ncn2CCNCCCCCO`, the activation in assay [1] is -0.333%. Besides, the Potency entry in assay [2] and in assay [3] was “inactive” throughout.
With `C[C@@H]1O[C@@H](OC2C(CO)OC(OCC3OC(OC(=O)[C@]45CCC(C)(C)CC4C4=CCC6[C@@]7(C)CC[C@@H](O)[C@](C)(C(=O)O)C7CC[C@@]6(C)[C@]4(C)CC5)C(O)C(O)C3O)C(O)C2O)[C@H](O)[C@H](O)[C@H]1O` (stereo partly specified), the activation in assay [1] was -3.82%. In addition, the Potency entry in assay [2] and in assay [3] was “inactive” each time.
On to `C=CC1(C)CC2CCC3C(C)(C(=O)O)CCCC3(C)C2=CC1=O` (stereo unspecified), for which the activation in assay [1] was -16%. Besides, the Potency entry in assay [2] and in assay [3] was “inactive” each time.
`C=C1C(=O)OC2CC(C)=C(C(C)CCCO[C@@H]3O[C@H](CO)[C@@H](O)[C@H](O)[C@H]3O)C(O)C12` (stereo partly specified): the activation in assay [1] is -18.3%. For the same compound, the Potency entry in assay [2] and in assay [3] was “inactive” throughout.
Consider `O=C(O)/C=C/c1ccc(O)c(O[C@@H]2O[C@H](CO)[C@@H](O)[C@H](O)[C@H]2O)c1`, for which the activation in assay [1] is 16%. The Potency result in assay [2] and in assay [3] was “inactive” each time.
For `CNc1nc(Nc2cn(C(C)(C)C#N)nc2C)ncc1C(F)(F)F`, the activation in assay [1] was -23.2%. The Potency entry in assay [2] and in assay [3] was “inactive” throughout.
As for `C[C@@H]1CC[C@]2(C)C3(C)CC[C@@]2(OC3=O)[C@@]12C[C@H](c1ccoc1)OC2=O`, in assay [1], the activation is 26.7%. The Potency result in assay [2] and in assay [3] was “inactive” each time.
Take `CCN1C(C)(C)CC(Oc2ccc(C(=O)Nc3ccc(NC(=O)Nc4cc(C(C)(C)C)on4)cc3)nc2)CC1(C)C`: the Potency in assay [1] is 21.3 µM (active). Besides, the Potency entry in assay [2] and in assay [3] was “inactive” throughout.
Turning to `CO[C@H]1C[C@@H]2CC[C@@H](C)[C@@](O)(O2)C(=O)C(=O)N2CCCC[C@H]2C(=O)O[C@H]([C@H](C)C[C@H]2CC[C@@H](OP(C)(C)=O)[C@H](OC)C2)CC(=O)[C@H](C)/C=C(\C)[C@@H](O)[C@@H](OC)C(=O)[C@H](C)C[C@H](C)/C=C/C=C/C=C/1C`, the activation in assay [1] was 11%. Moreover, the Potency entry in assay [2] and in assay [3] was “inactive” in each case.
